This note sets out measurements from PubChem BioAssay AID449762 (Southern Research Specialized Biocontainment Screening …, 2010).

The campaign covered roughly 330,000 compounds. About 1,900 (0.58%) were called active. Another 4% or so got no clear call; they are omitted. A selection follows. Potency and affinity values are given separately. Unmarked numbers belong to inactive results. Cut-off read from the data, not from the text of the source: inconclusive = inhibition above about 70% without an active follow-up result; inactive = below that.

The assay in a line: M. tuberculosis growth inhibition, HTS (AID 449762).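 Note: bacterial growth assessed after seven days of incubation.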 As to conditions: M. tuberculosis H37Rv growth inhibition, 7H9 media; at 25 µM; hits give high values.
As a reminder, the inhibition is the drop in the measured response relative to a control, in per cent. On to `O=C(CCC(=O)OCc1ccc([N+](=O)[O-])cc1)Nc1ccccc1Cl`, for which the inhibition is -11.9%.
With `CC(C)(C)c1ccc(C(=O)NNC(=O)c2ccc(Cl)cc2)cc1`, the inhibition is -6.43%.
For `CC(C)(C)NC(=O)C(=O)NNC(=O)c1ccccc1`, the inhibition is -5.28%.
In the case of `Cc1cc(C)c(S(=O)(=O)c2cc(F)ccc2C)c(Cl)n1` it was 6.18%; in that of `Cc1cc(/C([O-])=C(/C(=S)Nc2ccc(F)cc2)[n+]2ccccc2)c(C)n1-c1ccc(F)cc1`, -9.36%; in that of `Cc1cc(/C([O-])=C(/C(=S)Nc2ccccc2)[n+]2ccccc2)c(C)n1-c1ccccc1`, 38.1%.
In the case of `CC(CC(=O)N1CCN(S(=O)(=O)c2ccc(Cl)cc2)CC1)n1cncn1` (stereo unspecified) it was 7.22%; in that of `Cc1cc2nncn2c(Cc2ccccc2)n1`, -5.06%.
Take `CCCNC(=O)c1onc(CSc2ccccc2)c1C(=O)NCCC`: the inhibition is 3.78%.
The value for `CCc1cc2c(=O)n(CC(C)C)cnc2s1` was 13.2%; that for `CCc1cc2c(=O)n(CC(=O)NC3CCCCC3)cnc2s1` was -19.5%; that for `Cc1sc2ncn(CC(=O)N(CC(=O)NC3CCCC3)Cc3cccs3)c(=O)c2c1C` was -6.3%.
The value for `O=C(CCc1nc(-c2ccccc2F)no1)NCCc1ccccc1Cl` was -5.37%; that for `CC(=O)Oc1ccc(C(=O)Nc2cccc(C(=O)c3ccc(C)c(C)c3)c2)cc1` was 6.87%; that for `O=C(C[n+]1cccc(C(=O)N/N=C/c2ccc(Br)cc2)c1)c1ccccc1` was -3.73%.
In the case of `O=C(N/N=C/c1ccc(O)cc1)c1cc[n+](Cc2ccccc2)cc1` it was -5.45%; in that of `Cn1c(=O)n(C)c2cc([N+](=O)[O-])c(N3CCN(S(=O)(=O)c4ccc(C(C)(C)C)cc4)CC3)cc21`, -9.94%.
Turning to `Cc1ccc(OCc2nc(C#N)c(N3CCN(Cc4ccccc4)CC3)o2)cc1`, the inhibition was -9.38%.
In the case of `CCN1CCN(c2oc(COc3ccc(Cl)cc3)nc2C#N)CC1` it was 8.42%.
In the case of `CCCc1nc2oc3c(NCc4ccccn4)ncnc3c2c2c1COC(C)(C)C2` it was -3.19%; in that of `CCOc1ccc(N2CC(C(=O)N3CCCCCC3)CC2=O)cc1` (stereo unspecified), -1.61%; in that of `COc1ccc(NC(=O)CSc2nnc3ccc(-c4ccccn4)nn23)c(OC)c1`, -1.07%.
On to `CNCc1ccccc1OCC(=O)Nc1ccccc1`, for which the inhibition was -16.8%.
In the case of `CC(C)(CO)NCc1ccccc1OCC(=O)Nc1ccccc1`, the inhibition was -10.3%.
The value for `CCc1cc2c(SCC(=O)c3cccs3)ncnc2s1` was -6.51%.
The value for `CCNCC(=O)N1c2ccccc2CCc2ccc(NC(C)=O)cc21` was -1.99%.
With `CCNCC(=O)N1c2ccccc2CCc2ccc(NC(=O)OCC)cc21`, the inhibition is 8.22%.
In the case of `Cc1ccc(Oc2ccc(Oc3ccc(C)cc3)nn2)cc1` it was 1.77%; in that of `O=C(CN1CCN(S(=O)(=O)c2ccccc2)CC1)N1CCCCC1`, -3.13%.
The value for `CCCn1c(NCc2ccc3c(c2)OCO3)nc2ccccc21` was 13.3%.
In the case of `CN(C)CCCn1c(NCc2ccc3c(c2)OCO3)nc2ccccc21` it was -3.55%; in that of `CNC(=O)c1c(NC(=O)c2ccco2)sc2c1CCC2`, 8.18%; in that of `O=C(CCNS(=O)(=O)c1ccccc1)NNC(=O)COc1ccccc1F`, 0.68%.
For the compound `CCCOC(=O)c1cccc(NC(=O)COc2ccc([N+](=O)[O-])cc2)c1`, the inhibition was 66.4%.
The value for `NC(=O)COc1ccc(Cc2ncc(C(F)(F)F)cc2Cl)cc1` was 5.51%.
`CC(=O)C(C)Oc1ccc(Cc2ncc(C(F)(F)F)cc2Cl)cc1` (stereo unspecified): the inhibition is 10.2%.
As to `C=CCn1c(SCC(=O)c2c(N)n(C)c(=O)n(C)c2=O)nnc1-c1ccoc1C`, the inhibition is 2.92%.
The value for `CC(Sc1nnc(-c2cccnc2)n1N)C(=O)N1CCOCC1` (stereo unspecified) was -0.03%.
In the case of `COc1cc(C(=O)NCCC(=O)NCCN2CCCCCC2)cc(OC)c1OC` it was -5.5%.
In the case of `COC(=O)COc1ccc(S(=O)(=O)NCCC2=CCCCC2)cc1` it was 59.1%; in that of `CCCNS(=O)(=O)c1ccc(OCC(=O)NCCC2=CCCCC2)cc1`, -5.92%; in that of `CC1CC(NS(=O)(=O)c2cc3c4c(c2)CCN4C(=O)CC3)CC(C)(C)C1` (stereo unspecified), 12.2%.
Turning to `Cc1ccc(-n2cc(-c3ccccc3)c3c(=O)[nH]cnc32)cc1`, the inhibition was 8.81%.
Regarding `O=c1[nH]cnc2c1c(-c1ccccc1)cn2-c1ccccc1`, the inhibition was 5.31%.
In the case of `COc1ccc(CCNC(=O)c2[nH]c(C)c(C(C)=O)c2C)cc1OC` it was -6.23%.
In the case of `O=C(/C=C/c1ccco1)Nc1ccc(-c2nc3ccccc3[nH]2)cc1` it was -5.99%; in that of `Cc1ccc(-c2nc3ccccc3[nH]2)cc1NC(=O)/C=C/c1ccco1`, 7.41%.
In the case of `COC(=O)c1nnn(-c2nonc2N)c1CSc1ccccn1` it was -4.14%.
As for `Cc1ccc(NC(=O)c2ccccc2SCC(=O)N2CCCC2)cc1S(=O)(=O)N(C)C`, the inhibition was -1.08%.
The value for `CC(C)(C)NC(=O)C(c1c[nH]c2ccccc12)N(C(=O)Cn1nnc(-c2ccc(Cl)cc2)n1)c1ccccc1F` (stereo unspecified) was 2.56%.
For `COc1cccc(N(C(=O)Cn2nnc(-c3ccc(C)cc3)n2)C(C(=O)NC(C)(C)C)c2c[nH]c3ccccc23)c1` (stereo unspecified), the inhibition is -12.2%.
The value for `Cc1cc([N+](=O)[O-])nn1CC(=O)Nc1cnc2ccccc2c1` was -3.67%.
On to `Cc1ccc(CCNC(=O)c2nn(C)c3c2CS(=O)(=O)c2ccccc2-3)cc1`, for which the inhibition is 3.98%.
In the case of `O=C(NC(=S)N1CCCCC1)c1cccs1` it was 4.84%; in that of `CCOC(=O)C1CCN(C(=S)NC(=O)c2cccs2)CC1`, 0.89%; in that of `Cn1c(-c2ccsc2)c(-c2cccs2)c2cc(-c3ccc4cc[nH]c4c3)ccc21`, -1.89%.
The value for `Cc1ccc(NC(=O)C(c2ccccc2)N2CCN(C(=O)c3ccco3)CC2)cc1Cl` (stereo unspecified) was -11.9%; that for `Cc1nn(-c2nc3ccccc3[nH]2)c(=O)c2ccccc12` was 5.73%.
Regarding `Cc1nn(-c2nc3ccccc3s2)c(N)c1-c1ccc(Cl)cc1`, the inhibition was 1.29%.
The value for `Cc1cc(C)nc(NS(=O)(=O)c2ccc(NS(=O)(=O)c3ccccc3)cc2)n1` was -6.64%; that for `CC1(C)Cc2c(sc3c2C(=O)N(c2ccccc2)C2=NCCCN23)CO1` was 1.18%; that for `CCCC(=O)Nc1nc(C(=O)OCC)cs1` was 2.98%.
In the case of `CCOC(=O)c1csc(NC(C)=O)n1` it was 0.4%; in that of `O=C(c1ccc(Cl)cc1)C1CCCN(Cc2cccc3cccnc23)C1` (stereo unspecified), 9.96%; in that of `O=C(CCCOc1ccc(Cl)cc1)Nc1cccc(C(=O)O)c1`, 7.01%.
With `O=C(OCCN1CCCCC1)c1cc2ccccc2o1`, the inhibition is -14.3%.
In the case of `O=C(OCCN1C(=O)c2ccccc2C1=O)c1ccco1` it was -9.08%; in that of `COc1ccccc1/C=C/C=N/n1c(C2CCCCC2)n[nH]c1=S`, 0.81%; in that of `CC(=O)c1ccc(N2CCN(C(=O)c3cc(-c4ccncc4)nc4ccc(Cl)cc34)CC2)cc1`, 7.21%.
With `CN1CCN(CCCNC(=O)c2ccc(/C=C3\Oc4ccccc4N(Cc4ccccc4F)C3=O)cc2)CC1`, the inhibition is 57.7%.
In the case of `Cc1cccc(CN2C(=O)/C(=C\c3ccc(C(=O)NCCN4CCOCC4)cc3)Sc3ccccc32)c1` it was 49.5%.
The value for `Cc1ccc(Cn2nc(C)c(NC(=O)CSc3n[nH]c(C)c3[N+](=O)[O-])c2C)cc1` was -3.06%; that for `O=C(NC1CCN(C(=O)N2c3ccccc3Sc3ccccc32)CC1)c1ccco1` was -19.1%.
The value for `O=C(NC1CCN(C(=O)N2c3ccccc3Sc3ccccc32)CC1)c1ccccc1Cl` was 62.3%; that for `Cc1sc2ncnc(SCC(=O)c3cccs3)c2c1C` was -19.7%.
Turning to `COC(=O)c1ccccc1NC(=O)c1cc2n(n1)C(C(F)F)CC(C(F)F)N2` (stereo unspecified), the inhibition was -2.91%.
In the case of `O=c1[nH]c(SCc2ccc(Cl)cc2)nc2ccccc12` it was 4.03%.
The value for `O=C(CSc1nc2[nH]ncc2c(=O)[nH]1)NCc1ccccc1` was -0.89%; that for `CC1CC(C)CN(CCOc2ccccc2-c2ccccc2)C1` (stereo unspecified) was 3.01%.
The value for `O=C(COC(=O)c1ccc2c(c1)S(=O)(=O)N=C1CCCCCN12)NCCc1ccc(F)cc1` was -6.19%; that for `COCC(=O)N(Cc1cc2ccc(C)cc2[nH]c1=O)c1ccc(C)cc1C` was -1.78%.
Take `Cc1ccc(-c2c(C#N)c(N)nc3c2CCCCCC3)o1`: the inhibition is 21.5%.
In the case of `CSc1ccccc1NC(=O)CN(C)CC(=O)c1[nH]c(C)c(C(C)=O)c1C` it was -0.15%; in that of `Cc1ccc(S(=O)(=O)N2CCN(C(=O)Cn3c(=O)oc4ccccc43)CC2)cc1`, 8.54%; in that of `Cc1nc(-c2nc(-c3c(C(=O)NNC(=O)Nc4cccc(Cl)c4)noc3C)cs2)cs1`, 11.3%.
In the case of `Cc1nc(-c2nc(-c3c(C(=O)NNC(=O)Nc4ccccc4)noc3C)cs2)cs1` it was -4.32%; in that of `CC(=O)Nc1c(C(=O)NCc2ccccc2)nnn1Cc1ccccc1`, -10.2%.
In the case of `COc1ccc(N(CC(=O)Nc2ccccc2F)S(=O)(=O)c2ccc(C)c([N+](=O)[O-])c2)cc1` it was 0.33%.
As to `COc1ccc(N(CC(=O)Nc2ccccc2C(=O)O)S(=O)(=O)c2ccc(C)c([N+](=O)[O-])c2)cc1`, the inhibition was -2.79%.
In the case of `COc1ccc(N(CC(=O)Nc2ccc(C)cc2C)S(=O)(=O)c2c(C)n[nH]c2C)cc1` it was 6.74%.
In the case of `COc1ccc(N(CC(=O)Nc2ccc(Cl)cc2)S(=O)(=O)c2c(C)n[nH]c2C)cc1` it was 2.17%.
